Laboratory results as given in PubChem BioAssay AID720504 (National Center for Advancing Translational Sciences (NCATS), 2013).
Hit rate of the full screen: of about 360,000 compounds, about 10,000 (2.8%) were called active. Another 4% or so got no clear call; they are omitted. Many of the other results were omitted from the sample, so actives are more common in it than they were. Values without a mark were called inactive. The call rests on the fitted dose curve; in most records, active means well fitted inhibition curve with a large enough effect; inconclusive means small, poorly fitted or top-dose-only effect; inactive means flat fitted curve, though single readings scatter.

Molecular target: Serine/threonine-protein kinase PLK1 (Homo sapiens) (UniProt P53350)
Assay: qHTS for Inhibitors of PLK1-PDB (polo-like kinase 1 - polo-box domain): Primary Screen; further: nearly all actives have a fitted effect of over 65% in size; on max response, negative = inhibition: series mostly up to about 57 µM
Details: Plk1 PBD binding of FITC phosphopeptide, fluorescence polarization
On the % scale 0 is the no-effect control and ±100 the full control effect; potency means the concentration at half of the fitted maximal effect.

Serine/threonine-protein kinase PLK1 (Homo sapiens), sequence (P53350 whole entry, looked up, the tested form may be a part): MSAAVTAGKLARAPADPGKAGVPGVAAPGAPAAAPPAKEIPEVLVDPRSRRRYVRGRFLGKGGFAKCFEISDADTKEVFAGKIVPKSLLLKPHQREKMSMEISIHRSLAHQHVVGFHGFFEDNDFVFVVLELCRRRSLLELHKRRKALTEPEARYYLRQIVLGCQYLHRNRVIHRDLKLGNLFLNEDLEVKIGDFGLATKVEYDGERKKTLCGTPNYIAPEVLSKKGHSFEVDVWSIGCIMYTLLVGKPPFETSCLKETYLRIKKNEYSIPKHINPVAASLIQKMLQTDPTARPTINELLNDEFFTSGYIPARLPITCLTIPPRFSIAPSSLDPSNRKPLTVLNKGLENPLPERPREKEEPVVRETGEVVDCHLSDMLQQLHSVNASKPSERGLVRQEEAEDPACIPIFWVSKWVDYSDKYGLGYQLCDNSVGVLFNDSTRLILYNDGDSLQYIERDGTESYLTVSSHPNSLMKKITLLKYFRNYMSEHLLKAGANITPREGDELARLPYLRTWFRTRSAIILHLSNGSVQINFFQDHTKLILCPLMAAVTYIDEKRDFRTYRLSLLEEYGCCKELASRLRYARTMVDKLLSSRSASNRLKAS

| SMILES | max response, negative = inhibition [%] | Potency |
| --- | --- | --- |
| C[C@H]1NS(=O)(=O)c2cc(Cl)ccc2O[C@@H]1c1ccccc1 | -5.69 |  |
| CCN(CC)S(=O)(=O)c1cccc(NC(=O)c2ccc(S(=O)(=O)N3CCCC3)cc2)c1 | 2.45 |  |
| CCC(C(=O)Nc1ccc(C(C)C)cc1)c1ccccc1 (centres undefined) | 2.25 |  |
| Cc1cccc(NC(=O)CN2CCCN(S(=O)(=O)c3ccc(Br)s3)CC2)c1 |  | 21.2 µM (active) |
| CCn1c(Cc2ccccc2)nnc1SCc1nc2ccccc2c(=O)[nH]1 | -5.5 |  |
| O=C(O)c1ccccc1Cc1ccc(F)c2ccccc12 | -10.5 |  |
| CN(Cc1c(F)cccc1Cl)C(=O)COC(=O)Cn1cnc2ccccc2c1=O | -0.103 |  |
| CC(C)CNC(=O)C1(C)CCCN1C(=O)CSc1ccccc1 (centres undefined) | -9.29 |  |
| O=C(CC1SC(=Nc2ccccc2)N(Cc2ccccn2)C1=O)Nc1cccc(Cl)c1 (centres undefined) |  | 29.9 µM (active) |
| CCOC(=O)c1sc(NC(=O)CSc2nc(C)cc(C(F)(F)F)n2)c(C#N)c1C |  | 2.99 µM (active) |
| CC(C)c1ccc(C(=O)OC2CCOC2=O)cc1 (centres undefined) | -4.1 |  |
| CCOC(=O)C1C(C)C(C(C)(C)C)N(S(=O)(=O)c2ccc(C)cc2)C1c1ccccc1 (centres undefined) | -10.1 |  |
| COc1cc(OC)c(C(=O)N2CCCC2)cc1OC | -4.54 |  |
| CCOC(=O)c1c(N)sc2c1CCCC2=O | -6.68 |  |
| CCOC(=O)c1c(N)sc(C(C)=O)c1C |  | 21.2 µM (active) |
| c1ccc(COc2nsnc2N2CCOCC2)cc1 |  | 26.7 µM (active) |
| COc1ccc(C(=O)NCC(=O)N/N=C/c2cccnc2)cc1 | -5.97 |  |
| CCOC(=O)[C@H]1Nc2ccc(Cl)cc2[C@@H]2[C@H]1C1CC(c3ccccc31)N2C(=O)OCc1ccccc1 (some centres undefined) | -10.8 |  |
| CC(C)C1C(=O)N(Cc2cn(CCC3OCCO3)nn2)CCS(=O)(=O)N1Cc1ccc(-c2ccccc2C(F)(F)F)cc1 (centres undefined) | 0.333 |  |
| CCCCNC(=O)C[C@@H]1C[C@@]2(C(=O)OCC)CCC=C2N(Cc2ccco2)C1=O | -10.8 |  |
| O=C(COc1ccc(Cl)cc1[N+](=O)[O-])N1CCCCC1 | -4.72 |  |
| CCN(C(=O)Nc1cccc2ccccc12)c1ccccc1 | -4 |  |
| CCOC(=O)[C@]12CCCC=C1N(Cc1ccc(Cl)cc1Cl)C(=O)[C@H](CC(=O)N1CCCCC1)C2 | -4.73 |  |

| SMILES | max response, negative = inhibition [%] | Potency |
| --- | --- | --- |
| COC(=O)C1(C(=O)OC)C/C=C\CN(S(=O)(=O)c2ccccc2[N+](=O)[O-])CCC1 | 3.46 |  |
| CCCCn1nnnc1C(c1cc2ccccc2o1)N(C)Cc1ccc(Cl)c(Cl)c1 (centres undefined) | 5.97 |  |
| CCCc1nc2c3ccccc3ccn2c1Cc1ccccc1C(F)(F)F | -6.42 |  |
| CCOC(=O)c1cc(-c2sc(NC(=O)c3ccccc3)nc2C)n(Cc2ccccc2)n1 | 7.73 |  |
| COc1ccc(OCC(=O)NNC(=O)C2CCC2)cc1 | 3.29 |  |
| O=[N+]([O-])c1ccc(N=Cc2c(O)ccc3ccccc23)cc1 |  | 29.9 µM (active) |
| CC(=O)Nc1cccc(-c2ccnc3c2CC(C)(C(=O)NCc2ccccc2)O3)c1 (centres undefined) | 0.623 |  |
| Cc1c(C)c2ccc(OCC(=O)N3CCN(c4cccc(Cl)c4)CC3)cc2oc1=O | -4.22 |  |
| COc1cc(/C=C2/C(=O)NN(c3ccc(F)cc3)C2=O)cc([N+](=O)[O-])c1O | -17.7 |  |
| COc1ccc(C2CC(c3cccs3)=NN2C(=O)CCC(=O)O)cc1OC (centres undefined) |  | 23.8 µM (active) |
| Cc1cc(C)cc(NC(=O)C2CCCN2S(=O)(=O)c2cccc3cccnc23)c1 (centres undefined) | -10.9 |  |
| Cc1ccccc1CC1(CO)CCCN(C(=O)c2cc(-c3ccccc3)no2)C1 (centres undefined) | -5.7 |  |
| COc1cc(/C=N/NC(=S)Nc2cccnc2)cc(OC)c1O | -21 |  |
| Cc1nn(C(=O)c2ccoc2C)c(N)c1-c1ccccc1 | -3.12 |  |
| CCOc1ccc2c(c1)c(=O)c(S(=O)(=O)c1ccc(C)cc1)cn2CC |  | 26.7 µM (active) |
| CCOCCC(=O)Nc1ccc2c(c1)c(=O)n(C)n2-c1ccc2ccccc2c1 | -3.07 |  |
| COc1ccc(-c2cc(NC=O)c3ncc(-c4cc(OC)c(OC)c(OC)c4)n3c2)c(OC)c1 | -18.1 |  |
| Nc1c(C(=O)O)cnn1-c1ccccc1 |  | 23.8 µM (active) |
| CCCS(=O)(=O)C(=C1Nc2ccccc2N1)S(=O)(=O)CCC | -1.93 |  |
| CCCCN1C(=O)C(CC(=O)NCc2cccs2)CC(C(=O)N2CCOCC2)=C1C (centres undefined) | 5.78 |  |
| CCC(=O)Nc1sc(C(=O)Nc2ccccc2)c(C)c1C(=O)OC | -13 |  |
| CCOC(=O)[C@]12CCCC=C1N(CCC1=CCCCC1)C(=O)[C@H](CC(=O)NCCCOC)C2 | 2.46 |  |
| Cc1cc(C)nc(S/C=C/C(=O)c2ccccc2)n1 |  | 2.99 µM (active) |

| SMILES | max response, negative = inhibition [%] | Potency |
| --- | --- | --- |
| Cc1ccccc1S(=O)(=O)NC(=O)C1(C)CCN1C(=O)C1(c2ccccc2)CCCC1 (centres undefined) | 2.57 |  |
| COc1ccc(C(O)C(O)(C(=O)OC(C)C)c2ccc(C)cc2)cc1 (centres undefined) | -13.4 |  |
| COc1cccc(/C=C(/CC(=O)Nc2ccc(N3CCOCC3)cc2)c2nc3ccccc3s2)c1 | 8.02 |  |
| CC(=O)Nc1cc(-c2cccc(CO)c2)cn2c(-c3cccc(C(F)(F)F)c3)cnc12 | -14.2 |  |
| CCCc1[nH]nc2c1C(c1ccc(Br)s1)C(C#N)=C(N)O2 (centres undefined) |  | 23.8 µM (active) |
| CCC(C(=O)NCc1ccccc1)n1c(Cc2cc(F)cc(F)c2)nc2ccccc21 (centres undefined) | 2.43 |  |
| CC(=O)Nc1cc(-c2ccccc2N(C)C)cn2c(-c3ccc(F)c(Cl)c3)cnc12 | -6.53 |  |
| CCOC(=O)c1c(NC(=O)C(C)Sc2c[nH]c3ccccc23)sc2c1CCC2 (centres undefined) | -20.8 |  |
| CCOc1ccc(Cn2c(SCCCCC#N)nc3c2c(=O)n(C)c(=O)n3C)cc1OCC |  | 18.9 µM (active) |
| O=C(NC1Cc2ccccc2C1)c1cc(COc2cccc(C(F)(F)F)c2)on1 | -5.34 |  |
| CN1OC[C@@H]2CN(S(=O)(=O)c3cccc(C(F)(F)F)c3)[C@H](c3ccc(-c4cc5ccccc5o4)cc3)C[C@@H]21 | -19.4 |  |
| CCOc1cc(/C=C2\C(=N)N3N=C(C)SC3=NC2=O)ccc1OCCOc1ccccc1 | -10.7 |  |
| CCOC(=O)N1CCN(C(=O)C[C@@H]2C[C@@]3(C(=O)OC)CCCCC=C3N(CCC3=CCCCC3)C2=O)CC1 | 4.13 |  |
| O=c1[nH]c(SCc2cccc(F)c2)nc2ccccc12 | -13.9 |  |
| CN(C)c1ccnc2sc(C(=O)c3ccccc3)c(N)c12 |  | 29.9 µM (active) |
| O=S1(=O)CC(N2CCC(Cc3ccccc3)CC2)CN1Cc1ccccc1 (centres undefined) | -4.73 |  |
| CC1(C(=O)NS(=O)(=O)c2cccs2)CCN1C(=O)Cc1ccc(-c2ccccc2)cc1 (centres undefined) | -1.09 |  |
| CSc1ccccc1C(=O)Nc1cccc(C(C)=O)c1 |  | 23.8 µM (active) |
| Cc1cn([C@H]2C[C@H](O)[C@@H](/C=C/C(=O)NCCCc3ccccc3)O2)c(=O)[nH]c1=O | -13.1 |  |
| COc1ccc(-n2nc3c(N4CCC(C(=O)NCc5ccccc5)CC4)nnc(C)c3c2C)cc1 | -9.59 |  |
| N#Cc1ccc(C(C(=O)NCc2ccccc2)n2c(=O)c(-c3ccco3)nc3ccccc32)cc1 (centres undefined) | -22.3 |  |
| Cc1ccccc1NC(=O)CCOc1ccccc1 | -11.8 |  |
| COc1ccc(-c2cc(C(=O)NC(C(=O)O)C(C)C)c(C)o2)cc1OC (centres undefined) | -8.55 |  |

| SMILES | max response, negative = inhibition [%] | Potency |
| --- | --- | --- |
| O=c1cc(-c2ccccc2)nc(N2CCCCC2)[nH]1 |  | 23.8 µM (active) |
| O=C1NC[C@H](CCCCN2C[C@H](Cc3ccc(O)cc3)N(CCc3ccccc3)C(=O)C2=O)N(CCc2ccccc2)C1=O | -1.17 |  |
| COc1ccc(-c2cc3nc(NCCOc4ccccc4)ccn3n2)cc1 | -1.91 |  |
| Oc1cccc2ccc(/C=C/c3ccc(Br)s3)nc12 | -8.23 |  |
| CCCNC(=O)C1(C)CCN(C(=O)c2ccc(F)cc2Cl)C1 (centres undefined) | -7.53 |  |
| CN1OC[C@@H]2CN(C(=O)C(C)(C)C)[C@H](c3ccc(-n4ccnc4)cc3)C[C@@H]21 | -0.5 |  |
| CC1(C)Cc2ccccc2-c2[nH]c(=S)[nH]c(=O)c21 | -13.9 |  |
| COc1ccc(OC)c(Nc2nc(-c3ccc(O)c(O)c3)cs2)c1 |  | 29.9 µM (active) |
| CCCn1c(SCC(=O)Nc2c(C)cccc2C)nnc1C(C)C | -7.66 |  |
| COc1ccccc1CNc1nc(Nc2ccccc2Cl)c2sccc2n1 | 5.05 |  |
| CC1CCCC(NC(=O)COC(=O)c2ccccc2C(=O)N(C)C2CCCCC2)C1C (centres undefined) | -13.1 |  |
| COCCCNc1ccn2nc(-c3ccc(CC(C)C)cc3)cc2n1 | -1.25 |  |
| CCOC(=O)[C@]12CCC=C1N(CCC1=CCCCC1)C(=O)[C@H](CC(=O)NCc1ccc(C)o1)C2 | -24.8 |  |
| Cc1cccc(S(=O)(=O)N(C)C[C@H]2OCc3cnnn3CCCC(=O)N([C@@H](C)CO)C[C@H]2C)c1 | -16.9 |  |
| CC(C)CC1C(=O)N(Cc2cn(Cc3ccco3)nn2)CCS(=O)(=O)N1Cc1ccc(-c2ccc(Cl)c(Cl)c2)cc1 (centres undefined) | -13.6 |  |
| CN1CCN(C(=O)Cn2c(C(F)(F)F)nc3ccccc32)CC1 | -6.38 |  |
| Nc1nc(SCC(=O)NNc2c(Cl)cc(Cl)cc2Cl)n[nH]1 |  | 18.9 µM (active) |
| CCc1nc2ccc(C(=O)Nc3cccc(OC)c3)cn2c1N(CCC(C)C)CCN(C)C | 0.24 |  |
| O=C(CSc1cccc2cccnc12)N/N=C/c1cccnc1 |  | 7.52 µM (active) |
| CCCCCn1nnnc1C1c2ccccc2C(=O)N1Cc1ccco1 (centres undefined) | -6.84 |  |
